# Screening results from PubChem BioAssay.
# LMP1 NFkB inh = reduces LMP1-driven NF-kappaB luciferase signal. inhibition, % at 12.5 µM. actives 0.69% (n = 350,000). LMP1-induced NF-kappaB luciferase reporter cells, luminescence; in the data active means inhibition above about 41%; inconclusive means no clear call, values can overlap the other calls;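 further: 0% = neutral control wells and 100% = reference inhibitor control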
# MITF TRPM1 inh = inhibitors of MITF-driven TRPM1 promoter in melanoma cells. SK-MEL-5 TRPM1 promoter luciferase, 24 h. inhibition, % at 12.5 µM. actives 0.83% (n = 330,000). AID 488899;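 active means mean inhibition across replicates of 60% or more, whatever share of single replicates reaches that level; inconclusive means some that reach 60%, reason not given; inactive means mean inhibition across replicates below 60%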
# TWEAK Fn14 block = inhibitors of TWEAK-Fn14 interaction signaling; TWEAK-stimulated Fn14 reporter cells, luciferase luminescence, 8 h; inhibition, % at 10 µM; actives 2% (n = 360,000); in the data active means inhibition above about 50%
# TROY NFkB inh = blocks TROY-dependent signaling in reporter cells. Q293 LMP1-TROYcd NF-kB luciferase reporter, 4 h. actives 0.98% (n = 360,000). inhibition, % at 10 µM;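 active means compounds whose plate-normalised and pattern-corrected inhibition of the luciferase reporter signal at the single screening dose is 50% or more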
# MITF act = increases MITF-driven TRPM1 promoter luciferase signal; SK-MEL-5 TRPM1-promoter luciferase, 24 h; % of positive control, neutral wells = 0; activation, % at 12.5 µM; actives 0.75% (n = 300,000);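 active means mean activation of at least 80% with every replicate also reaching 80%; inconclusive means mean reaches 80% but some replicate falls short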;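 further: 0% = neutral control wells and 100% = parthenolide positive control wells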
# LGR2 antag = blocks bursicon-induced cAMP signaling via Drosophila LGR2 | inhibition, % at 9.99 µM | actives 0.35% (n = 380,000) | HEK293 LGR2, CRE-luciferase, bursicon-stimulated, 4 h | AID 720647;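 active means drop in luminescence signal, shown as inhibition above about 50% in the replicate tests, limit read from the data, passing the limit was not always enough; inconclusive means probably only some replicates passing the limit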;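 further: agonist challenge used bursicon conditioned medium at about half maximal strength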
# Numbers without * were called inactive; u = inconclusive; x = no result given. A selection: hits, their analogues and other compounds. The true share with any hit is near 3%.
SMILES,LMP1 NFkB inh,MITF TRPM1 inh,TWEAK Fn14 block,TROY NFkB inh,MITF act,LGR2 antag
CCn1cnc2cc(NCc3nc4ccccc4n3C)ccc21,-4,-35,86*,69*,28,2
Cc1ccc(/C=N/NC(=O)c2ccc(-n3cnnn3)cc2)cc1,7,-9,43,-10,9,-5
O=C1C=CC(=Nc2ccc3c(c2)Cc2cc(F)ccc2-3)O1,-11,-6,56*,11,11,x
COc1ccc(S(=O)(=O)N2C[C@@H](O)COC[C@@H]3O[C@H](CC(=O)NCc4ccc(Cl)c(Cl)c4)CC[C@H]32)cc1,x,x,x,x,x,6
C=CCN=c1scc(-c2ccc3c(c2)NC(=O)CO3)n1/N=C(\C)c1ccccn1,10,22,66*,43,-19,20
Cc1cc(C)cc(Nc2nc3c([nH]2)c(=O)n(C)c(=O)n3C)c1,-2,-40,28,21,34,1
CCOC(=O)CN1C(=O)SC(CC(=O)Nc2nccs2)C1=O (stereo not given),-5,8,67*,x,-9,x
C[C@@H]1CN([C@@H](C)CO)C(=O)Cc2cc(NC(=O)Nc3cccc4ccccc34)ccc2O[C@H]1CN(C)C,x,x,x,x,x,20
COCCCN=C1NN=C(c2cc(C)n(-c3ccccc3F)c2C)CS1,33,26,59*,6,-25,6
O=C(Nc1ccc2nc3n(c(=O)c2c1)CCCC3)c1cccc([N+](=O)[O-])c1,0,-16,-15,-57,13,-17
CN1C/C(=C\c2ccc(N3CCOCC3)cc2)C(=O)/C(=C/c2ccc(N3CCOCC3)cc2)C1,-154,32,23,14,-31,6
C[C@H](CO)N1C[C@H](C)[C@H](CN(C)C(=O)C2CCC2)Oc2ncc(C#Cc3ccccc3F)cc2C1=O,x,x,x,x,x,14
O=C1c2cccc3c([N+](=O)[O-])ccc(c23)C(=O)N1c1nccs1,49*,u,-58,39,-59,x
O=C(C[C@@H]1CC[C@@H]2[C@H](COC[C@H](O)CN2Cc2cc(F)cc(F)c2)O1)NCc1cccc(F)c1,x,x,x,x,x,-9
N#Cc1cc2c(nc1SC1CC(=O)N(c3ccccc3)C1=O)CCC2 (stereo not given),52*,65*,100*,83*,-66,x
O=C(O)C1CC=CCC1C(=O)N1CC=C(c2ccccc2)CC1 (stereo not given),19,0,78*,42,0,5
Cc1c(C(=O)Nc2ccc(F)cc2)oc2ccc(S(=O)(=O)N3CC(C)CC(C)C3)cc12 (stereo not given),13,45,54*,29,-43,11
CC(C)C#Cc1cnc2c(c1)C(=O)N([C@@H](C)CO)C[C@@H](C)[C@@H](CN(C)Cc1ccccc1)O2,x,x,x,x,x,-63
Cn1c(=O)c2ncn(CC(=O)Nc3cccc(-c4nc5ccccc5s4)c3)c2n(C)c1=O,-26,-1,67*,36,7,x
C/C=C/c1ccc2c(c1)O[C@H](CN(C)C(=O)Nc1ccc(C(F)(F)F)cc1)[C@H](C)CN([C@H](C)CO)S2(=O)=O,x,x,x,x,x,31
C=CCSc1nnc(NC(=O)c2cn(CC)c3nc(C)ccc3c2=O)s1,6,-6,90*,5,7,-10
CC(C)Cn1c(-c2ccncc2)n[nH]c1=S,-3,-1,-9,5,3,4
Cc1noc(C)c1NC(=O)N(C)C[C@@H]1Oc2ncc(C#Cc3ccccc3)cc2C(=O)N([C@H](C)CO)C[C@@H]1C,x,x,x,x,x,8
CCCNC(=O)C[C@H]1CC[C@H]2[C@H](COc3ccc(NC(=O)NC(C)C)cc3C(=O)N2C)O1,x,x,x,x,x,2
C[C@@H]1CN([C@@H](C)CO)C(=O)c2cc(NS(=O)(=O)c3ccc(F)cc3)ccc2O[C@@H](C)CCCCO[C@H]1CN(C)C,x,x,x,x,x,1
COc1ccc(NC(=O)N2CCCC(c3nc(-c4ccc(OC)cc4)no3)C2)cc1 (stereo not given),9,-4,36,33,2,-68
O=C(C[C@@H]1C[C@@H]2c3cc(NC(=O)c4ccc5c(c4)OCO5)ccc3O[C@@H]2[C@H](CO)O1)NCc1cc(F)ccc1F,x,x,x,x,x,6
COc1ccc(-c2oc3ccc(N4CCOCC4)cc3c2C#CCO)cc1,-2,45,97*,54*,-42,34
C/C=C/c1ccc2c(c1)O[C@@H](CN(C)Cc1ccc(C(=O)O)cc1)[C@H](C)CN([C@H](C)CO)S2(=O)=O,x,x,x,x,x,-3
